Results on 90 molecules are retold here after PubChem BioAssay AID504660 (National Center for Advancing Translational Sciences (NCATS), 2011).

SMILES strings stand for the structures. Screen size: about 360,000 compounds; about 3,700 (1%) were called active. This is one part of a sample in which actives are shown more often than they occur. Values without a mark were called inactive. No stated cut-off is given here; in the data, active means activation above about 30%; inactive means the rest.

Chain of D(1A) dopamine receptor (Homo sapiens) (P21728 whole entry, looked up): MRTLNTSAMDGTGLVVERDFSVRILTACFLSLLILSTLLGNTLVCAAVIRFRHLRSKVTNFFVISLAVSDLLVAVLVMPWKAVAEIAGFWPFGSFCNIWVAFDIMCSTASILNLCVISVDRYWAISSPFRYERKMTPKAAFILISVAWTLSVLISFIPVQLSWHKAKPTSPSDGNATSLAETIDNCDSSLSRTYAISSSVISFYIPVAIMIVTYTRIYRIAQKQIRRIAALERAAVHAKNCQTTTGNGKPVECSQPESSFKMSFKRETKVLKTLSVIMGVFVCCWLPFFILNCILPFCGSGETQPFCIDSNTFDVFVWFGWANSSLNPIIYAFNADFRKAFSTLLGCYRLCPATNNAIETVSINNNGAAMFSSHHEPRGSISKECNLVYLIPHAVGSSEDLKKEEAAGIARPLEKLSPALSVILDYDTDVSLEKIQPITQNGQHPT

This assay has as its target D(1A) dopamine receptor (Homo sapiens) (UniProt P21728). The assay can be described thus: Allosteric Agonists of the Human D1 Dopamine Receptor: qHTS. Further: 0% is about no effect. The following applies: HEK293 T-REx D1 cells, calcium flux, agonist mode; at 2 µM; stronger effect = higher value. From the text: NIH Chemical Genomics Center [NCGC] NIH Molecular Libraries Probe Centers Network [MLPCN] MLPCN Grant: NS064831-01 Assay Submitter (PI): David Sibley Dopamine receptors (DARs) are involved in the etiology and/or therapy of a number of neuropsychiatric and endocrine disorders. For instance, all receptor-based antiparkinsonian drugs work via stimulating the D1 DAR subtype whereas all FDA-approved antipsychotic agents are antagonists of this receptor. […] There are three different types of allosteric modulators that we are seeking, two of which will stimulate or augment receptor signaling, allosteric agonists and potentiators, while the third, allosteric antagonists, will attenuate receptor signaling. The present primary screening assay measures compound agonism by tracking calcium flux in a […], inducible Hek293 Trex D1 cell line.
Freshly passaged cells are plated in 1536 well black, clear bottom plates at a density of 4000 cells/well in 3 ul of complete media containing 1x tetracycline inducer. After an overnight incubation at […] in 5% CO2, cells are loaded with 2 ul of the no wash Calcium Assay Kit (ABD Bioquest) and incubated at room temperature for 30 to 90 minutes. Agonist read: A 10 cycle (1 second/cycle) baseline measurement is taken and then the FDSS online 1536 pintool delivers 23 nl of compound library (as well as dopamine controls) to the plate. The plate is measured for kinetically at 1 cycle/sec for 180 seconds and is considered to be the agonist portion of the assay (eg, compounds which activate a positive calcium response during this portion are flagged as potential agonists). Following the 180 second read, 1 ul of either an EC20 (positive modulation assay) or EC80 (negative modulation assay) is delivered by an onboard pipette head. Measurements are taken kinetically for an additional 180 seconds.
For orientation: In qHTS, concentration-response curves come from the screen itself.
Take `COc1ccc(CNC(=O)C2CC(c3ccc(C(F)(F)F)cc3)=NO2)cc1` (stereo not given): the activation was 16.3%.

Take `COc1ccc(C2=NOC(C(=O)NCc3ccco3)C2)cc1OC` (stereo not given): the activation is 1.23%.

Consider `O=C(NCc1cc(C(F)(F)F)cc(C(F)(F)F)c1)C1CC(c2cccc(F)c2)=NO1` (stereo not given), for which the activation is 44.2% (active).

For the molecule `Cc1ccc(N(CC(=O)NCc2ccc(Cl)cc2)S(=O)(=O)N(C)C)cc1`, the activation is -0.642%.

As to `Cn1c(=O)c(C(=O)O)nn(-c2ccccc2)c1=O`, the activation is 1.73%.

For the molecule `COc1cccc(NC(=O)CSC2=Nc3ccccc3C3=NC(CC(=O)NC4CCCCC4)C(=O)N23)c1` (stereo not given), the activation is 0.2%.

For the molecule `CCCN(CCC)C(=O)C1CCCN(c2ncnc3c2nc2n3CCCCC2)C1` (stereo not given), the activation is -0.793%.

Regarding `COc1ccc(NC(=O)N2CCCn3nc(C)cc32)cc1OC`, the activation was -0.666%.

Take `Cc1ccc(-c2nc(CS(=O)CC(=O)NC3CCCC3)c(C)o2)cc1` (stereo not given): the activation was -0.511%.

`Cc1cccc(-c2nc(CS(=O)CC(=O)NC(C)CCc3ccccc3)c(C)o2)c1` (stereo not given): the activation is 33.5% (active).

On to `COc1ccc(CNC(=O)CS(=O)Cc2nc(-c3cccc(C)c3)oc2C)cc1` (stereo not given), for which the activation is 3.98%.

Take `Cc1ccc(-c2nnc(Nc3cccc(Br)c3)c3ccccc23)cc1S(=O)(=O)NCC1CCCO1` (stereo not given): the activation was 3.26%.

Turning to `Cc1nc2c(c(=O)n1Cc1ccco1)c1nc3ccccc3nc1n2Cc1ccccc1`, the activation is 0.836%.

Regarding `Cc1cc2nc3c(=O)n(Cc4ccccc4)c(=O)[nH]c3nc2cc1N`, the activation was 368% (active).

Regarding `Cc1cc(OCC(=O)N(C)c2c(N)n(Cc3ccccc3)c(=O)[nH]c2=O)c(C(C)C)cc1Cl`, the activation is -0.311%.

Consider `CCOCCCNC(=O)c1c(NC(=O)Cc2coc3ccc(C)cc23)sc2c1CCC2`, for which the activation is 6.68%.

Regarding `Cc1ccc2nc(/C(C#N)=C/c3ccc(-c4ccc(C(=O)OC(C)C)cc4)o3)[nH]c2c1`, the activation is 165% (active).

As to `CCOC(=O)c1ccc(-c2ccc(/C=C(\C#N)C(=O)Nc3ccc(C)cc3)o2)cc1`, the activation was 6.86%.

Turning to `Cc1ccc2nc(/C(C#N)=C/c3ccccc3F)[nH]c2c1`, the activation was -1.08%.

Regarding `O=C(Nc1c(C(=O)N2CCN(c3ccc(F)cc3)CC2)oc2ccccc12)c1ccco1`, the activation is 3.39%.

Turning to `COC(=O)c1cc(S(=O)(=O)N2CCN(c3cc(Cl)ccc3C)CC2)c[nH]1`, the activation is 6.55%.

For `CN=C1S/C(=C\c2ccc(Sc3ccc(Cl)cc3)o2)C(=O)N1C`, the activation is -0.0809%.

Take `O=C(O)C(c1ccccc1)N1C(=O)/C(=C\c2ccc(-c3cccc(Cl)c3)o2)SC1=S` (stereo not given): the activation was 33.5% (active).

`O=C(NC(=S)Nc1cc(C(F)(F)F)ccc1N1CCOCC1)c1ccc(-c2cccc(Cl)c2)o1`: the activation was 4.39%.

With `Oc1c(Cl)cc(Cl)c(Cl)c1Cc1c(O)c(Cl)cc(Cl)c1Cl`, the activation was 33.5% (active).

Turning to `O=S(=O)(NCC(c1ccco1)N1CCOCC1)c1cc(F)ccc1F` (stereo not given), the activation was -2.87%.

With `O=[S+]([O-])(c1ccc(OC(F)(F)F)cc1)N1CCN([S+](=O)([O-])c2ccc3c(c2)OCCO3)CC1`, the activation was 4.97%.

Take `O=C(NCCc1ccccc1)c1ccc2c(c1)N(Cc1ccccc1)C(=O)c1ccccc1S2(=O)=O`: the activation is 5.9%.

Turning to `CCN(Cc1ccccc1)Cc1c(O)ccc2c(=O)c(-c3ccc(Cl)cc3Cl)coc12`, the activation is -1.31%.

In the case of `O=C(Nc1ccccc1C(F)(F)F)c1cc(-c2ccc(O)cc2)on1`, the activation was 76.6% (active).

For `O=S(=O)(c1ccc(OCC(O)CN2CCN(c3ccccc3Cl)CC2)cc1)N1CCOCC1` (stereo not given), the activation was 105% (active).

Consider `COC(=O)c1scc(-c2ccccc2)c1S(=O)(=O)Nc1ccccc1`, for which the activation is 3.73%.

For the molecule `CCCn1c2ccccc2c2cnn(CC(=O)NCC3CCN(Cc4ccc(C)cc4)CC3)c(=O)c21`, the activation is 32% (active).

Regarding `COc1ccc(C2(C)NC(=O)N(CC(=O)c3ccc4c(c3)OCO4)C2=O)cc1` (stereo not given), the activation was 38.5% (active).

On to `COc1cccc(-c2ccc3c(c2)S(=O)(=O)c2cccc(C(=O)O)c2C3=O)c1OC`, for which the activation was 0.629%.

With `CCC(NC(=O)c1cc(COc2ccc(F)c(F)c2)on1)c1ccncc1` (stereo not given), the activation was 24.1%.

As to `CCc1ccccc1NC(=O)c1ccc(F)c(S(=O)(=O)NC2CCCCCC2)c1`, the activation is -1.43%.

For `CSc1ccc(CCNC(=O)c2ccc3c(c2)nc2n3CCOC2)cc1`, the activation is 0.926%.

`Cc1c(NC(=O)CCCOc2ccccc2)cccc1[N+](=O)[O-]`: the activation is 0.0331%.

Regarding `COc1ccc(Cn2ccn(CC(=O)Nc3cc(C)ccc3C)c(=O)c2=O)cc1`, the activation is 18.9%.

Take `O=C(NCCCN1CCOCC1)c1cc(-c2ccccc2F)no1`: the activation is 2.58%.

For `O=C(COC(=O)c1c2c(nc3ccccc13)CCCC2)c1ccc(Br)s1`, the activation is 8.91%.

For `CCOc1ccccc1NC(=O)Cn1c(=O)n(Cc2ccco2)c(=O)c2sc3ccccc3c21`, the activation is 0.44%.

In the case of `CCn1c2ccccc2c2cc(CN3CCN(Cc4cccc(Cl)c4)CC3)ccc21`, the activation was 2.19%.

Take `CCCN(CCC)S(=O)(=O)c1ccc(C(=O)N2CC3CCC(CC3)C2)cc1`: the activation was 37.1% (active).

With `O=C(N/N=C/C=C/c1ccco1)c1cccs1`, the activation is 2.91%.

Consider `COC(=O)c1ccccc1NC(=O)c1ccc(C#N)cc1`, for which the activation was 1.68%.

As for `CSCCC(NC(=O)COc1ccccc1)C(=O)OCCOc1ccc(F)cc1` (stereo not given), the activation was 2.91%.

For the molecule `Cc1ccc(NC(=O)CN2C(=O)NC(C)(c3ccc(Cl)cc3)C2=O)c(Br)c1` (stereo not given), the activation is 37.2% (active).

On to `CCc1ccc(NC(=O)Cn2nnc(C(=O)NCc3ccc4c(c3)OCO4)c2N)cc1`, for which the activation is 0.807%.

As for `CCOc1ccc(C(=O)Nc2nccs2)cc1[N+](=O)[O-]`, the activation is 6.87%.

On to `CCCS(=O)(=O)c1c(Nc2ccccc2C)sc(C(=O)c2ccccc2)c1N`, for which the activation was 32.6% (active).

`Cc1ccc(-n2ncc3c(N4CCC(C(N)=O)CC4)ncnc32)cc1`: the activation was -2.06%.

For the molecule `O=C(Nc1ccc(O)c(-c2nc3ccccc3o2)c1)c1ccc(-c2cccc(Cl)c2)o1`, the activation was 0.486%.

As to `COc1ccc(Cn2ccc3nc(C)c(C(=O)Nc4ccc(C)c(F)c4)cc3c2=O)cc1`, the activation is 2.43%.

As for `CCC(=O)N1CCc2cc(Br)cc(S(=O)(=O)Nc3ccc(C)cc3C)c21`, the activation was 0.918%.

Regarding `Fc1cccc(Cl)c1COc1ccc(-c2nnco2)cc1`, the activation was 4.97%.

`Cc1ccc2c(=O)oc(N(C)C)nc2c1`: the activation was 1.52%.

As for `Cc1c(CCOC(=O)CC23CC4CC(CC(C)(C4)C2)C3)sc[n+]1Cc1ccc([N+](=O)[O-])cc1`, the activation was 35.6% (active).

Take `COc1ccc(/C=C(/NC(=O)c2ccco2)C(=O)Nc2ccc(C(C)=O)cc2)cc1`: the activation is -0.901%.

`Cc1ccc(C)c(NC(=O)Cn2ccn(-c3ccc(F)cc3)c(=O)c2=O)c1`: the activation is 10.6%.

As for `COc1ccc(-c2nn3c(-c4ccc(OC)cc4)nnc3c3ccccc23)cc1`, the activation was -0.437%.

For the molecule `COc1ccc(-c2onc3ccc(C(C)=O)cc23)cc1`, the activation was 68% (active).

Turning to `CCN(CC(=O)Nc1ccc2c(c1)OCO2)S(=O)(=O)c1ccccc1`, the activation is 2.93%.

In the case of `CCn1c2ccccc2c2nnc(N3CCN(c4cc(C)ccc4C)CC3)nc21`, the activation is -0.584%.

`CC(=O)NC(=S)NNC(=O)c1ccc(Br)cc1`: the activation is 0.645%.

Take `COc1ccc(Cl)cc1S(=O)(=O)Nc1cccc(C(=O)O)c1`: the activation was 2.88%.

`N#Cc1nc(Nc2cccc(Cl)c2)nc(NC2CCCC2)n1`: the activation is 4.33%.

`FC(F)(F)c1cc(-c2ccco2)nc(NCc2ccc(Cl)cc2)n1`: the activation is 7.88%.

`O=C(c1ccc(Br)cc1)N(Cc1cccs1)c1ccc(F)cc1`: the activation is 9.82%.

With `CCOc1ccc(-c2nonc2NC(=O)c2oc3ccc(CC)cc3c2C)cc1`, the activation is 5.77%.

Turning to `Cc1ccc(S(=O)(=O)N2CCCCC2)cc1NC(=O)c1cccnc1`, the activation was 4.22%.

As for `Cc1c(C(=O)NCc2ccccc2Br)oc2ccc3c(c12)C(=O)CC(C)(C)O3`, the activation is 5.52%.

`Cc1ccc(CN2CCC(CNC(=O)c3cnn(-c4ccccc4Cl)c3C3CCN(C(=O)OC(C)(C)C)CC3)CC2)cc1`: the activation is 27.5%.

Take `CCN(CC)c1ccc(NC(=O)Cn2nc3c(cc2=O)CCCC3)c(C)c1`: the activation is -0.284%.

`CCCc1nc2c(c(=O)c3ccccc3n2C)c(=O)n1C1CCCCCC1`: the activation is 190% (active).

`Cc1cc(C)cc(NS(=O)(=O)c2cc3c(cc2C)NC(=O)CO3)c1`: the activation is 3.6%.

Consider `N#C/C(=C/c1ccc(N2CCCCC2)o1)C(=O)NCCc1c[nH]c2ccccc12`, for which the activation is 78.8% (active).

For `Cc1c(NC(=O)c2cc(=O)c3ccccc3o2)c(=O)n(-c2ccccc2)n1C`, the activation was -0.0323%.

Take `COc1ccc(OC)c(NC(=O)CSC2=Nc3ccccc3C3=NC(CC(=O)NCc4ccc(F)cc4)C(=O)N23)c1` (stereo not given): the activation is -0.058%.

Consider `Cc1cc(NC(=O)c2ccc(-c3ccc(Cl)cc3)o2)cc(-c2nc3ncccc3o2)c1O`, for which the activation was -0.471%.

With `Fc1ccc(-n2ncc3c(Nc4ccc(Oc5ccccc5)cc4)ncnc32)cc1`, the activation is 0.314%.

In the case of `CCc1c(C)sc(NC(=O)c2cccs2)c1C(N)=O`, the activation was 0.933%.

Take `CCCc1cc(=O)n2[nH]c(NCc3ccc(CC)cc3)nc2n1`: the activation is 1.79%.

For the molecule `COc1ccccc1CNC(=O)CCn1c(=O)c2ccccc2n(CC(=O)Nc2ccc(Br)cc2F)c1=O`, the activation is 0.0005%.

Consider `CCC1CN(S(=O)(=O)c2cc(-c3cc(C)no3)ccc2C)c2cc(C)ccc2O1` (stereo not given), for which the activation is 8.44%.

`Nc1ccc2nc3c(=O)[nH]c(=S)[nH]c3nc2c1`: the activation is 108% (active).

Consider `CC(NC(=O)COC(=O)c1ccc(Cl)cc1O)c1ccc(F)cc1` (stereo not given), for which the activation was 40% (active).

With `CC(O)c1nc2ccccc2n1Cc1ccc([N+](=O)[O-])cc1` (stereo not given), the activation is 0.897%.

On to `C#CC(C)(CC)NC(=O)Cn1nnc(-c2ccc(OCc3c(F)cccc3Cl)cc2)n1` (stereo not given), for which the activation was 3.62%.
